The supplement of paper PMC10849652
About 8,800 targets were measured; listed, in parts, are those with a hit and a random draw of the rest. About 0.5% of all pairs of compound and target were hits.

What was measured:
Test in all cases: log2 fold change, soluble protein after heating vs DMSO (PISA); higher = thermal stabilisation; K562 lysate, 10 uM; active = over 0.2 and 3.5 SD of the protein, either way, in both replicates (recomputed)
vemurafenib = compound: CCCS(=O)(=O)Nc1ccc(F)c(C(=O)c2c[nH]c3ncc(-c4ccc(Cl)cc4)cc23)c1F [vemurafenib]
In short: (§1)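 K562 pellets were dounce-homogenised in PBS pH 7.4 containing 1 mM MgCl2, and the crude extract, at 1 mg/mL protein, was exposed to 10 μM compound for 30 min. Aliquots were heated for 3 min across 48°C-58°C, pooled, brought to 0.5% NP-40 at 4°C and spun at 21,000xg for 90 min, with the supernatant taken as soluble protein. TMTpro 16plex LC-MS/MS with equalised channel sums quantified that protein. Values are log-two fold changes in thermal stability relative to solvent controls, taken from duplicates.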

[1] = compound: CC[C@@H]1C(=O)N(C)c2cnc(Nc3ccc(C(=O)NC4CCN(C)CC4)cc3OC)nc2N1C1CCCC1
In short: as §1

[2] = compound: CCn1cc(-c2ccnc3[nH]c(-c4cccc(CN(C)C)c4)cc23)c(-c2ccc(NC(=O)N(C)C)cc2)n1
In short: as §1

[3] = compound: CN1CCC(CNc2ccc3ncc(-c4cccc(OC(F)(F)F)c4)n3n2)CC1
In short: as §1

saracatinib = compound: CN1CCN(CCOc2cc(OC3CCOCC3)c3c(Nc4c(Cl)ccc5c4OCO5)ncnc3c2)CC1 [saracatinib]
In short: as §1

alvocidib = compound: CN1CC[C@H](c2c(O)cc(O)c3c(=O)cc(-c4ccccc4Cl)oc23)[C@H](O)C1 [alvocidib]
In short: as §1

defactinib = compound: CNC(=O)c1ccc(Nc2ncc(C(F)(F)F)c(NCc3nccnc3N(C)S(C)(=O)=O)n2)cc1 [defactinib]
In short: as §1

[4] = compound: CNc1nc(-c2ccc3c(N)n[nH]c3c2)cc(N2C[C@@H](C(=O)NC3CCCCC3)CC[C@H]2C)n1
In short: as §1

encorafenib = compound: COC(=O)N[C@@H](C)CNc1nccc(-c2cn(C(C)C)nc2-c2cc(Cl)cc(NS(C)(=O)=O)c2F)n1 [encorafenib]
In short: as §1

[5] = compound: COC(=O)[C@H](CCSC)NC(=O)C1=C(C=C(C=C1)NC[C@H](CS)N)C2=CC=CC=C2
In short: as §1

barasertib = compound: CCN(CCCOc1ccc2c(Nc3cc(CC(=O)Nc4cccc(F)c4)[nH]n3)ncnc2c1)CCOP(=O)(O)O [barasertib]
In short: as §1

[6] = compound: CCn1c(C(=O)N(C2CC2)C2CC2)cc2c3c(ncn3C)c(Nc3cc(C)n(C)n3)nc21
In short: as §1

sotrastaurin = compound: CN1CCN(c2nc(C3=C(c4c[nH]c5ccccc45)C(=O)NC3=O)c3ccccc3n2)CC1 [sotrastaurin]
In short: as §1

Tubastatin A = compound: CN1CCc2c(c3ccccc3n2Cc2ccc(C(=O)NO)cc2)C1 [Tubastatin A]
In short: as §1

[7] = compound: CNC(=O)C1=CC=CC=C1NC2=NC(=NC=C2Cl)NC3=C(C=C(C=C3)N4CCOCC4)OC
In short: as §1

[8] = compound: CCCS(=O)(=O)Nc1ccc(F)c(C(=O)c2c[nH]c3ncc(Cl)cc23)c1F
In short: as §1

volasertib = compound: CC[C@@H]1C(=O)N(C)c2cnc(Nc3ccc(C(=O)N[C@H]4CC[C@H](N5CCN(CC6CC6)CC5)CC4)cc3OC)nc2N1C(C)C [volasertib]
In short: as §1

alisertib = compound: COc1cc(Nc2ncc3c(n2)-c2ccc(Cl)cc2C(c2c(F)cccc2OC)=NC3)ccc1C(=O)O [alisertib]
In short: as §1

[9] = compound: COc1cc2nc(-c3cc(F)ccc3O)nc(N[C@@H]3CNC[C@H]3C(C)(C)O)c2cc1OC
In short: as §1

gefitinib = compound: COc1cc2ncnc(Nc3ccc(F)c(Cl)c3)c2cc1OCCCN1CCOCC1 [gefitinib]
In short: as §1

Measured: log2 fold change

GTPBP6 (UniProt O43824)
Sequence of UniProt O43824 (O43824 whole entry, looked up): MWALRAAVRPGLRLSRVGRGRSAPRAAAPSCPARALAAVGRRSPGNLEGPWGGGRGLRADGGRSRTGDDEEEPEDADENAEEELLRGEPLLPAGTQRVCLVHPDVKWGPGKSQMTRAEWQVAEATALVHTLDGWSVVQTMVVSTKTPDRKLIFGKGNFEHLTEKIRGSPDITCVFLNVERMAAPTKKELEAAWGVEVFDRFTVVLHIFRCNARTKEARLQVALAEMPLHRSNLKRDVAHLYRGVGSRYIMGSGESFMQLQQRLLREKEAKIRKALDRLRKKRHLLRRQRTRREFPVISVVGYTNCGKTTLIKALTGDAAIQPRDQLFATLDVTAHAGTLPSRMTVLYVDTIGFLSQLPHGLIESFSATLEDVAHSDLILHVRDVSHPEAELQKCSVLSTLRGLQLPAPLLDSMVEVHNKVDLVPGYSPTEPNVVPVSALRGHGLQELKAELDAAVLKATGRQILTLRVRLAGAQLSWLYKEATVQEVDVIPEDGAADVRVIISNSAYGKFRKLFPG
inactive: vemurafenib -0.089 | [1] 0.32 | [2] -0.062 | [3] -0.096 | saracatinib -0.166 | alvocidib 0.046 | defactinib 0.163 | [4] 0.673 | encorafenib -0.076 | [5] 0.235

ISL2 (UniProt Q96A47)
active: [2] 0.832 | [3] -0.397
inactive: barasertib -0.108 | [6] 0.018 | saracatinib 0.028 | sotrastaurin -0.107 | alvocidib 0.36 | Tubastatin A 0.032 | [7] -0.042 | [4] 0.025

GSTM2 (UniProt P28161)
inactive: vemurafenib -0.005 | [8] 0.07 | barasertib 0.024 | [1] 0.015 | volasertib 0.005 | [6] -0.027 | [2] 0.131 | [3] -0.091 | saracatinib 0.003 | alvocidib 0.079 | Tubastatin A 0.045 | [7] 0.009 | defactinib 0.036 | [4] -0.016 | encorafenib -0.024 | [5] 0.068 | alisertib 0.01 | [9] -0.015 | gefitinib 0.034

GNB4 (UniProt Q9HAV0)
inactive: [8] 0.089 | barasertib -0.046 | [1] -0.018 | volasertib -0.036 | [6] 0.016 | [2] 0.001 | [3] 0.166 | saracatinib -0.165 | sotrastaurin -0.04 | alvocidib -0.114 | Tubastatin A -0.002 | [7] -0.091 | [4] 0.01 | encorafenib -0.01 | [5] 0.141 | alisertib -0.168 | [9] 0.095
active: gefitinib -0.364

HSPBAP1 (UniProt Q96EW2)
Sequence of UniProt Q96EW2 (Q96EW2 whole entry, looked up): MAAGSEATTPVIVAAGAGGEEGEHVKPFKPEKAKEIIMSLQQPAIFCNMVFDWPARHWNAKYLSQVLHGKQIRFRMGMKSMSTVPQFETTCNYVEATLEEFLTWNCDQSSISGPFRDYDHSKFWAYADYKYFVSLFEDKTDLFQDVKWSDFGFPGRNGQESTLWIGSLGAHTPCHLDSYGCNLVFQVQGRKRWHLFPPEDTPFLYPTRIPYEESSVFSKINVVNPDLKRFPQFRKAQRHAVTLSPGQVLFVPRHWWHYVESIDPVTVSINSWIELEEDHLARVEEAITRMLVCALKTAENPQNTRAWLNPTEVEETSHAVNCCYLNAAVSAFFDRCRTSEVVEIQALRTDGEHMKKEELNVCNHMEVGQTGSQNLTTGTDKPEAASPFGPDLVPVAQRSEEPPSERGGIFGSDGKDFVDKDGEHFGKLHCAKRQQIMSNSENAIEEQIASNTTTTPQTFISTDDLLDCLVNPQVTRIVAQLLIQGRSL
active: [4] -0.547
inactive: [8] 0.04 | barasertib 0.012 | [1] 0.155 | volasertib 0.044 | [6] -0.058 | [2] -0.293 | [3] -0.038 | saracatinib -0.054 | sotrastaurin 0.027 | alvocidib -0.094 | Tubastatin A -0.139 | [7] 0.02 | encorafenib 0.097 | [5] -0.154 | alisertib -0.113 | [9] -0.104 | gefitinib -0.005

ITM2B (UniProt Q9Y287)
inactive: vemurafenib 0.021 | barasertib 0.258 | [6] -0.012 | [2] -0.141 | [3] 0.069 | saracatinib -0.053 | sotrastaurin -0.012 | alvocidib 0.015 | Tubastatin A 0.007 | [7] 0.037 | defactinib 0.16 | [4] 0.074 | alisertib 0.006 | gefitinib 0.008

GPLD1 (UniProt P80108)
inactive: saracatinib 0.236 | sotrastaurin -0.13 | [4] -0.452

GPN2 (UniProt Q9H9Y4)
Sequence of UniProt Q9H9Y4 (Q9H9Y4 whole entry, looked up): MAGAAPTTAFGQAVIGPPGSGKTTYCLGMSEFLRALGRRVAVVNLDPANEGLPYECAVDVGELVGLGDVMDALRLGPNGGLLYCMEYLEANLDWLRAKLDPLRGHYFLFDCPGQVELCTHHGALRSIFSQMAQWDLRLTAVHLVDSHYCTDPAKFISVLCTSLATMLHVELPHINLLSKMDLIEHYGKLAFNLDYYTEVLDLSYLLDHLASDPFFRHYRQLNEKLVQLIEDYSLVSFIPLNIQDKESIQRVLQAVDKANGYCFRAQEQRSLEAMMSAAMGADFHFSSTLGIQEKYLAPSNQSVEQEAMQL
inactive: vemurafenib -0.027 | [8] 0.026 | [1] -0.098 | volasertib -0.028 | [6] 0.072 | [2] 0.009 | [3] 0.019 | saracatinib 0.003 | sotrastaurin 0.021 | alvocidib -0.034 | Tubastatin A -0.027 | [7] -0.004 | defactinib 0.112 | [4] -0.007 | encorafenib 0.19 | [5] -0.038 | alisertib 0.008 | [9] -0.038 | gefitinib -0.001

ITPR2 (UniProt Q14571)
inactive: [8] -0.044 | volasertib 0.336 | [6] -0.222 | saracatinib 0.088 | Tubastatin A -0.03 | [7] 0.074 | [4] 0.239 | alisertib 0.001 | [9] 0.234 | gefitinib -0.019

HYDIN (UniProt Q4G0P3)
inactive: vemurafenib -0.075 | [8] 0.081 | [1] 0.089 | volasertib 0.021 | [6] 0.76 | saracatinib 0.028 | Tubastatin A -0.041 | defactinib 0.045 | [4] 0.414 | encorafenib 0.172 | [5] -0.02 | [9] -0.154

JAK3 (UniProt P52333)
inactive: vemurafenib -0.127 | [8] 0.014 | barasertib 0.064 | volasertib -0.062 | [2] 0.524 | [3] -0.488 | sotrastaurin 0.014 | alvocidib 0.254 | defactinib 0.06 | [9] -0.041

HNRNPM (UniProt M0R019)
inactive: vemurafenib -0.137 | defactinib -0.112

HMGA1 isoform 2 (UniProt P17096)
Sequence of UniProt P17096 (P17096 whole entry, looked up): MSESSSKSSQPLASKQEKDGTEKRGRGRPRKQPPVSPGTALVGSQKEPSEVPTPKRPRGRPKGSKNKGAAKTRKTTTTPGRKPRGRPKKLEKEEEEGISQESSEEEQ
active: [2] 0.875
inactive: [8] 0.019 | volasertib 0.034 | [6] 0.027 | [3] -0.339 | saracatinib 0.053 | sotrastaurin -0.106 | alvocidib 0.289 | Tubastatin A 0.102 | [7] 0.085 | [4] 0.034 | alisertib -0.255 | [9] -0.038 | gefitinib -0.442

HDAC3 (UniProt E7ESJ6)
inactive: [8] 0.031 | volasertib -0.16 | [9] -0.005

GORASP1 (UniProt Q9BQQ3)
Sequence of UniProt Q9BQQ3 (Q9BQQ3 whole entry, looked up): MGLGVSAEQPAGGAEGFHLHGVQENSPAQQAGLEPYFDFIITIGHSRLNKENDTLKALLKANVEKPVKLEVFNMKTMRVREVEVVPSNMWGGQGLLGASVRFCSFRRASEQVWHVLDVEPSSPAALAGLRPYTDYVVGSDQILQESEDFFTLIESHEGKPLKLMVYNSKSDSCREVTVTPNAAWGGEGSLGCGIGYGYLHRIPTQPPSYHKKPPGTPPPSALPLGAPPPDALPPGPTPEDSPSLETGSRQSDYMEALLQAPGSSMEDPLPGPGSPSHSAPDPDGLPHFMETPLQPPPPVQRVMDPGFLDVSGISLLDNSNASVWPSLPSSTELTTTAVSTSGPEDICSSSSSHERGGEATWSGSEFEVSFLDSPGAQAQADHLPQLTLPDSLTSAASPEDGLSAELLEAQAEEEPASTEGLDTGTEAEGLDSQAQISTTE
inactive: vemurafenib 0.011 | [8] -0.016 | [1] -0.065 | volasertib 0.092 | [6] -0.019 | [2] -0.025 | [3] 0.08 | saracatinib 0.03 | sotrastaurin 0.016 | alvocidib -0.052 | Tubastatin A -0.035 | [7] 0.018 | defactinib 0.008 | [4] -0.071 | encorafenib 0.108 | [5] -0.009 | alisertib -0.037 | [9] 0.076 | gefitinib 0.016

HOMER3 (UniProt Q9NSC5)
inactive: [8] 0.123 | barasertib -0.129 | volasertib -0.011 | [2] 0.037 | [3] -0.071 | sotrastaurin 0.028 | alvocidib -0.066 | [9] 0.069

IPP (UniProt Q9Y573)
inactive: vemurafenib -0.102 | [8] 0.056 | [1] 0.169 | volasertib -0.162 | [6] 0.006 | [2] 0.057 | [3] -0.014 | saracatinib -0.035 | alvocidib 0.001 | Tubastatin A -0.075 | [7] -0.07 | defactinib 0.016 | [4] 0.029 | encorafenib -0.138 | [5] -0.171 | [9] 0.06

HNRNPM (UniProt M0QZM1)
inactive: vemurafenib -0.027 | barasertib 0.229 | [1] 0.171 | saracatinib -0.066 | sotrastaurin -0.054 | defactinib 0.073 | [4] 0.128 | encorafenib 0.006 | [5] -0.025

HTT (UniProt P42858)
Sequence of UniProt P42858 (P42858 whole entry, looked up): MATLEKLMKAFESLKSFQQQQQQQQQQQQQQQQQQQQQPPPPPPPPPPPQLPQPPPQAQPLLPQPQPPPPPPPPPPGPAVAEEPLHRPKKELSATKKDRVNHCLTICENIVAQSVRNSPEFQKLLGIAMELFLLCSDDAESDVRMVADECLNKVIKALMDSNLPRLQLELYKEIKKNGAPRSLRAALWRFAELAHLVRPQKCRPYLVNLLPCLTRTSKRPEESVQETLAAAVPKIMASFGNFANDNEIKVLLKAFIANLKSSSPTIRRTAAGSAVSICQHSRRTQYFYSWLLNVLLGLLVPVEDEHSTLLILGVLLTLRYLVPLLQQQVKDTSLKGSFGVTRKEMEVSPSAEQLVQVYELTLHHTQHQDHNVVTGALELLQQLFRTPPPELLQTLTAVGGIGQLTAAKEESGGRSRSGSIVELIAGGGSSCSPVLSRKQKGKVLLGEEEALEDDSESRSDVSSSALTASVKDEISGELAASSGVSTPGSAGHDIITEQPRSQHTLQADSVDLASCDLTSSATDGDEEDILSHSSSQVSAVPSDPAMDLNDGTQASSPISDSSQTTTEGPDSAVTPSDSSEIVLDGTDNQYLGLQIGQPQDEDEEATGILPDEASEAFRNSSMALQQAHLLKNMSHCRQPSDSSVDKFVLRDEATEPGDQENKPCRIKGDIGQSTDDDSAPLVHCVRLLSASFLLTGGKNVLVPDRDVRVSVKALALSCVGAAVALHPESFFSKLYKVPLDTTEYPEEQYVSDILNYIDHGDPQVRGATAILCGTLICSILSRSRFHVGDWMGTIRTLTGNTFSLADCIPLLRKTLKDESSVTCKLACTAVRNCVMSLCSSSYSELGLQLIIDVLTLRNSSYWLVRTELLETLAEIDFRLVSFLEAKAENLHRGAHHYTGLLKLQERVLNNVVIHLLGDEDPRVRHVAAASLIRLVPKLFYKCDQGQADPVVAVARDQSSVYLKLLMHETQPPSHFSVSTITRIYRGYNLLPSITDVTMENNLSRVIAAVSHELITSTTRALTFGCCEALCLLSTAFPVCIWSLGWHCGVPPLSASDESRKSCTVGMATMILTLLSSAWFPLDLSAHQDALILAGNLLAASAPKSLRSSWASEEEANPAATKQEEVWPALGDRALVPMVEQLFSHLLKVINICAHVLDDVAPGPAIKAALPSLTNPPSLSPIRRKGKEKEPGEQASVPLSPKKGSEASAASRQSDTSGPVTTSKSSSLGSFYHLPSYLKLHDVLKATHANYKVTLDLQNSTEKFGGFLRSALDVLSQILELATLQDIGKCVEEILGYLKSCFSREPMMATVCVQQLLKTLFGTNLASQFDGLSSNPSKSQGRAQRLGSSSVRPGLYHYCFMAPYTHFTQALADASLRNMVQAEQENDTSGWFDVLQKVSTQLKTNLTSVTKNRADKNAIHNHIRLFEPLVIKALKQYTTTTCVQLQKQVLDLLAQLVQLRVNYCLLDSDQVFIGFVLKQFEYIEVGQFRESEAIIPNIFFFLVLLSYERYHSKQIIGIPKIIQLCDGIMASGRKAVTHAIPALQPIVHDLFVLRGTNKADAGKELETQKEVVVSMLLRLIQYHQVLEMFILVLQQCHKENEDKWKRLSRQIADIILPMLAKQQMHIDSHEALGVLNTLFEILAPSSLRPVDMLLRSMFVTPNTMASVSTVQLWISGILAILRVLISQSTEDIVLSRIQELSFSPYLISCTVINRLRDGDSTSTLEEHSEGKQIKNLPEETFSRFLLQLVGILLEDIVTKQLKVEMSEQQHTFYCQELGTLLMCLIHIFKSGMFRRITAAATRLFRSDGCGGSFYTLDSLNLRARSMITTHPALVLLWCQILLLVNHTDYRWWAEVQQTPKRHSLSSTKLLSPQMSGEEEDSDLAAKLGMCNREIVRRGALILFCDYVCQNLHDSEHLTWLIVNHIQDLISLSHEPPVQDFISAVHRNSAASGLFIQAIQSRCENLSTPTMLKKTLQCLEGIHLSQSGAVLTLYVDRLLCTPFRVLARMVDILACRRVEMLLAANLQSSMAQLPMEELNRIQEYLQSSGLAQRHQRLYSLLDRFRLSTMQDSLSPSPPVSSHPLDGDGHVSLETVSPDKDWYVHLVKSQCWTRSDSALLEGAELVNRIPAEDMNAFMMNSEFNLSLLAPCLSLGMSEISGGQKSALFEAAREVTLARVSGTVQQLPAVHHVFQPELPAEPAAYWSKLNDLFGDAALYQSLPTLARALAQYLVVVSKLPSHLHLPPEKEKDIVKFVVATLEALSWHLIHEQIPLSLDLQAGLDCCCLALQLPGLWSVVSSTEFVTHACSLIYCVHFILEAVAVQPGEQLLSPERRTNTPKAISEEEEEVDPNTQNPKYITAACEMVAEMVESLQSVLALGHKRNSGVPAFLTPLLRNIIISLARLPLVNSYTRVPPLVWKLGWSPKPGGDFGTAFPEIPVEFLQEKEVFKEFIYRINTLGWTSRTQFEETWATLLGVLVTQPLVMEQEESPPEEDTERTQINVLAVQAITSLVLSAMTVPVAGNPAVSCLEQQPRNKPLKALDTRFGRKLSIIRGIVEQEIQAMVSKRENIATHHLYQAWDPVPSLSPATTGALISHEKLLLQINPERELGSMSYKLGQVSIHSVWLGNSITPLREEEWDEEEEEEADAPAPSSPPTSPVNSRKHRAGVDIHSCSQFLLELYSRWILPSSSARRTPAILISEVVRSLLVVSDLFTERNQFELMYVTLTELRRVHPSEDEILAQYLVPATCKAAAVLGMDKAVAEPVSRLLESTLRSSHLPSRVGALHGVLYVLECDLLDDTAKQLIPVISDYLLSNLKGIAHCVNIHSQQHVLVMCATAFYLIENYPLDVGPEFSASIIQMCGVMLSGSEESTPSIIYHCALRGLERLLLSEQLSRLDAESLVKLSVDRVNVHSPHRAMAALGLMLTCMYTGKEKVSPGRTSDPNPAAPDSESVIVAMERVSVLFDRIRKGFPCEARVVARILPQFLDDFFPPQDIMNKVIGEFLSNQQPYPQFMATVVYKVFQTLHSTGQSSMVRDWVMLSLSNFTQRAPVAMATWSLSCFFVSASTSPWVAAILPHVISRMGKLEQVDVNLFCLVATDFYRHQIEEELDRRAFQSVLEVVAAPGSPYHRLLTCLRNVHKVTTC
inactive: vemurafenib -0.083 | barasertib 0.044 | [1] -0.063 | [6] 0.052 | [2] -0.039 | [3] 0.152 | saracatinib -0.033 | sotrastaurin 0.01 | alvocidib 0 | Tubastatin A -0.195 | [7] 0.022 | defactinib 0.048 | [4] -0.043 | encorafenib 0.008 | [5] -0.003 | alisertib -0.005 | gefitinib -0.032

H3-3A (UniProt P84243)
inactive: vemurafenib 0.027 | [8] 0.015 | barasertib 0.067 | [1] -0.017 | volasertib -0.006 | [2] 0.027 | [3] -0.025 | sotrastaurin -0.028 | alvocidib 0.021 | [7] 0.063 | defactinib -0.04 | encorafenib 0.132 | [5] -0.034 | [9] -0.032

HECW2 (UniProt Q9P2P5)
inactive: vemurafenib 0.026 | [1] -0.213 | [6] -0.04 | saracatinib 0.055 | sotrastaurin 0.065 | Tubastatin A -0.002 | [7] 0.102 | defactinib -0.087 | [4] -0.099 | encorafenib 0 | [5] 0.153 | alisertib 0.114 | gefitinib 0.117

HNRNPD (UniProt D6RF44)
inactive: sotrastaurin 0.079 | alisertib -0.006 | gefitinib -0.014

IGF2BP2 isoform 6 (UniProt Q9Y6M1)
inactive: [8] -0.003 | volasertib -0.153 | [9] 0.289
